# In PubChem BioAssay AID588342 (National Center for Advancing Translational Sciences (NCATS), 2011):
# In all, about 360,000 compounds went through this assay and about 25,000 (6.9%) were called active. Not shown: some 9% with an inconclusive outcome. Calls follow the shape of the dose curve; as a rule, active = well fitted inhibition curve with a large enough effect; inconclusive = small, poorly fitted or top-dose-only effect; inactive = flat fitted curve, though single readings scatter. What follows is part of a selection rich in actives, with near analogues and random picks from the rest. Where a call stands in place of a potency, no number is given.
# Target: Luciferin 4-monooxygenase (Photinus pyralis) (UniProt P08659)
# Experiment: qHTS profiling assay for firefly luciferase inhibitor/activator using purifed enzyme and Km concentrations of substrates (counterscreen for miR-21 project); also: nearly all actives have a fitted effect of over 55% in size
# Details: purified FLuc, luminescence inhibition; series mostly up to 57.5 µM
# In short: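 Biochemical qHTS of compounds, final roughly 60 µM downward over six points, against 10 nM purified firefly luciferase using Km concentrations of substrates (10 uM D-luciferin, 10 uM ATP) in Tris acetate pH 7.5 buffer; luminescence output.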
# Potency is read from the fitted curve at half-maximal effect.
# Sequence of Luciferin 4-monooxygenase (Photinus pyralis) (P08659 whole entry, looked up): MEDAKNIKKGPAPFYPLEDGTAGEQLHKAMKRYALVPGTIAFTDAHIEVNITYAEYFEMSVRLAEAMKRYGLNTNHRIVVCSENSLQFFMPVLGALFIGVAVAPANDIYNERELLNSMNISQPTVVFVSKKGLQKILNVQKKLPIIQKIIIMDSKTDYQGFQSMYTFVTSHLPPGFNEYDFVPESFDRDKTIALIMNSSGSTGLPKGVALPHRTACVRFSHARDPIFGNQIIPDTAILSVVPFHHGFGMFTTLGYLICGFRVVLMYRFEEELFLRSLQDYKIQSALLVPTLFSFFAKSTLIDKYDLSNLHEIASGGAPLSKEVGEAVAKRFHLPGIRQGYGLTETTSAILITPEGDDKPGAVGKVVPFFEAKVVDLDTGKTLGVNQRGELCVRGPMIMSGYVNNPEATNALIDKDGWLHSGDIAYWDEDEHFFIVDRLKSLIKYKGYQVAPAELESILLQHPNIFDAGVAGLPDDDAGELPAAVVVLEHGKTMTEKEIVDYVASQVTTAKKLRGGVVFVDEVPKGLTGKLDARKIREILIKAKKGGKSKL
row,Compound,Potency
1,COc1ccc(NC(=O)CCCNC(=O)Cn2cnc3sc4c(c3c2=O)CCCC4)cc1OC,inactive
2,O=C(Cn1cnc2c(cnn2-c2ccccc2)c1=O)NCc1ccccc1,inactive
3,Cc1noc(C)c1COc1cccc(C(=O)Nc2cccnc2)c1,inactive
4,O=C1c2ccccc2C(=O)N1CCC#Cc1ccc2cc(C3(O)CCCCC3)oc(=O)c2c1,inactive
5,Cc1ccc(C(=O)N2c3ncnn3C3(CCCCC3)[C@@H]3CCCC[C@@H]32)cc1,inactive
6,CCOC(=O)Cc1csc(NC(=O)Nc2ccccc2)n1,12 µM (active)
7,COc1ccccc1-c1nnc(NC(=O)c2cccc(N3C(=O)CCC3=O)c2)o1,19 µM (active)
8,O=C(NC1CC(=O)N(c2ccccc2)C1)c1ccco1 (stereo not given),inactive
9,Cn1c(C(=O)N2CCC(C(=O)N3CCN(c4ccccc4)CC3)CC2)cc2sccc21,inactive
10,Oc1ccccc1N1CCN(c2ncnc3sc(-c4ccccc4)cc23)CC1,inactive
11,Cc1ccc(OCC(=O)Nc2ccccc2C(=O)NC2CC2)cc1,inactive
12,CC(=O)c1ccc(NC(=O)C2CCN(S(=O)(=O)c3c(C)noc3/C=C/c3ccc(C)cc3)CC2)cc1,inactive
13,C/C(=N\Nc1ncc(Cl)cc1Cl)c1ccc(S(=O)(=O)NCc2ccco2)cc1,16.9 µM (active)
14,CC(=O)Oc1ccc(C(=O)Nc2nccs2)cc1,10.7 µM (active)
15,C=CCNc1scc(-c2ccccc2)[n+]1CC=C,inactive
16,CCOc1ccc(/C(O)=C2\C(=O)C(=O)N(c3ccc(OC)cc3)C2c2ccccc2[N+](=O)[O-])cc1 (stereo not given),8.49 µM (active)
17,CCOc1ccc(-n2nc3ccc(NC(=O)c4ccc(OC)c(Cl)c4)cc3n2)cc1,inactive
18,O=C(/C=C/NCc1ccc(F)cc1)c1ccccc1,16.9 µM (active)
19,O=C1/C(=C\c2cccnc2)CN(Cc2ccccc2)C/C1=C\c1cccnc1,inactive
20,CC(C)C(NS(=O)(=O)c1cccs1)C(=O)Nc1nc(C(C)(C)C)cs1 (stereo not given),inactive
21,Cc1ccccc1OCC(=O)Nc1c(C(=O)Nc2ccccc2F)oc2ccccc12,inactive
22,Cc1ccc(Nc2nc(N)nc(CSc3nnc(C)s3)n2)cc1,10.7 µM (active)
23,CCN(CC)CCn1c(/N=C/c2cc(Br)ccc2O)nc2ccccc21,inactive
24,CCc1ccc(CN(Cc2ccco2)C(=O)c2ccccc2Cl)cc1,inactive
25,Cc1ccc2oc(=O)c3cnn(CC(=O)N4CCCCCC4)c3c2c1,inactive

row,Compound,Potency
1,COc1ccc(NC(=O)CSc2ncnc3[nH]ncc23)cc1,inactive
2,COc1ccc(Br)cc1CN1CCN(C(=O)c2cccc(OC)c2OC)CC1,inactive
3,Cc1ccccc1Nc1scc(-c2ccc(Br)cc2)[n+]1-c1ccccc1C,inactive
4,C=CCn1c(SCC(=O)Nc2ccc(NC(C)=O)cc2)nc2sc(C)c(C)c2c1=O,inactive
5,COc1ccc(Cl)cc1NC(=O)CSc1nc(-c2cccs2)cc(C(F)(F)F)n1,inactive
6,COc1ccccc1-c1cc(C(=O)N2CCCCC2)no1,5.36 µM (active)
7,CSc1nccc(NC(=O)c2ccc(C(C)(C)C)cc2)n1,1.9 µM (active)
8,COc1cccc(N(CC(=O)NC2CCCC2)C(=O)Cn2nnc(-c3ccc(C)o3)n2)c1,inactive
9,Cc1[nH]n(-c2ccc([N+](=O)[O-])cc2)c(=O)c1C=NCCN1CCN(C(=O)c2ccccc2F)CC1,inactive
10,COc1ccc(NC(=O)c2sc(N3CCOCC3)nc2-c2ccccc2)c(OC)c1,inactive
11,CCN1CCC(N(Cc2ccc(F)cc2)C(=O)Nc2cc(C)ccc2C)CC1,inactive
12,Cc1ccc2c(c1)N(C(=O)CCC(=O)NCc1ccccc1F)CC(C)O2 (stereo not given),inactive
13,CCc1ccccc1NC(=O)c1ccc2snnc2c1,inactive
14,COC(=O)c1cccc(Cn2nnc3sc4c(c3c2=O)CCC(C(C)(C)C)C4)c1 (stereo not given),inactive
15,O=C(c1ccc(S(=O)(=O)N2CCOCC2)cc1)N1CCN(c2ccccc2)CC1,inactive
16,Cc1ccc(C)c(N2CCN(c3ccc4cc(S(=O)(=O)N5CCC(C)CC5)ccc4n3)CC2)c1,inactive
17,CCOc1cccc(NC(=O)CC#N)c1,inactive
18,COc1ccc(C(=O)NC2CCN(C(=O)Nc3ccc(F)cc3)CC2)cc1,inactive
19,COc1ccc(C(=S)Nc2ccccc2)cc1,13.5 µM (active)
20,Cc1ccc(OCc2cc(C(=O)N(C)CCc3ccccc3)no2)cc1C,23.9 µM (active)
21,Cc1cccc(N(CC(=O)Nc2ccc(-c3nc4ccc(C)cc4s3)cc2)S(C)(=O)=O)c1,5.36 µM (active)
22,COc1ccc(CNC(=O)CSc2n[nH]c(-c3ccc(F)cc3)n2)cc1,inactive
23,COc1ccc(NC(=O)CCCN2C(=O)C(c3ccccc3)Oc3cccnc32)cc1 (stereo not given),inactive
24,CC(C)Cn1c(=O)c2ccccc2n2c(-c3cccc(Cl)c3)nnc12,inactive
25,Cc1cc2c(cc3c(SCc4nc(-c5ccccc5)oc4C)nnc(C)n32)o1,inactive

row,Compound,Potency
1,COc1ccc(CCNC(=O)CCCn2c(=O)c3ccccc3n(Cc3ccc(F)cc3Cl)c2=O)cc1OC,inactive
2,CC1CCCN(Cc2c(O)ccc3c(=O)c(Oc4ccc(C(C)(C)C)cc4)c(C(F)(F)F)oc23)C1 (stereo not given),inactive
3,Cn1c(=NC(=O)c2ccco2)sc2cccc(F)c21,3.38 µM (active)
4,Cc1ccc2nc(N3CCN(C(=O)c4ccco4)CC3)sc2c1,10.7 µM (active)
5,COc1ccccc1CCNC(=O)C1CCN(C(=O)/C=C/c2ccccc2)CC1,21.3 µM (active)
6,C#CCN1CC(C)/C(=N/O)CC1C (stereo not given),inactive
7,COc1ccccc1C(=O)Nn1c(-c2cccs2)nc2ccccc2c1=O,inactive
8,Cc1[nH]n(C(N)=S)c(=O)c1N=Nc1ccc(Cl)cc1Cl,10.7 µM (active)
9,CNC(=O)C(NC(=O)c1ccccc1)=C(C)C,inactive
10,Cc1ccccc1NC(=O)Cc1nc(COC(=O)c2cccnc2Cl)cs1,inactive
11,COc1cc(C2c3c(oc4ccccc4c3=O)C(=O)N2c2nc(C)c(C)s2)ccc1O (stereo not given),inactive
12,Cc1occc(=O)c1OCc1ccc(F)cc1,inactive
13,O=C(COC(=O)C1CCCCC1)Nc1ccc([N+](=O)[O-])cc1,16.9 µM (active)
14,NC(=O)NCCCC(=O)O,inactive
15,C/C(=N\NC(=S)Nc1ccc(C)cc1)c1cc2ccccc2o1,12 µM (active)
16,Cc1ccc(C(=O)Nc2ccc(C(=O)O)cc2)cc1S(=O)(=O)Nc1ccccc1,inactive
17,COc1ccc2nc(SCc3ccccc3)nc(C)c2c1,2.69 µM (active)
18,Cc1nn(C(=O)c2c(F)cccc2F)c(C)c1S(=O)(=O)N1CCOCC1,inactive
19,COC(C(=O)Nc1ccc(C(C)=O)cc1)c1ccccc1 (stereo not given),inactive
20,CC1(C)CC(N2CCN(C(c3ccccc3)c3ccccc3)CC2)=CC(=[N+]2CCCCC2)C1,inactive
21,COc1ccc(C2C(C(C)=O)=C(O)C(=O)N2c2nccs2)cc1 (stereo not given),inactive
22,Cc1ccc(/C=C/C(=O)OCC(=O)NCc2ccc(Cl)cc2)o1,inactive
23,CC(C)c1ccc(Nc2nnc(SCC(=O)c3nnc(-c4ccccc4)o3)s2)cc1,10.7 µM (active)
24,Cc1ccc(C)c(NC(=O)CSC2=Nc3ccccc3N=C(c3ccc(F)cc3)C2)c1,inactive
25,CCc1ccc(CNC(=O)C2CCN(c3nn4cc(-c5ccc(F)cc5)nc4s3)CC2)cc1,inactive

row,Compound,Potency
1,Cc1ccccc1CS(=O)(=O)CC1Nc2ccc(C(=O)NCc3ccc(Cl)cc3)cc2NC1=O (stereo not given),inactive
2,O=C(NCc1ccccc1)C1CCN(S(=O)(=O)c2ccc3[nH]c(=O)ccc3c2)CC1,inactive
3,COc1cc(C(=O)N2CCC(c3ccncc3)CC2)cc(OC)c1OC,inactive
4,COc1ccc(-c2cc(=O)c3c(O)cc(O[C@@H]4O[C@H](CO[C@@H]5O[C@@H](C)[C@H](O)[C@@H](O)[C@H]5O)[C@@H](O)[C@H](O)[C@H]4O)cc3o2)cc1O,inactive
5,CC(C)(C)c1ccc(/C=C/C(=O)NC2CCS(=O)(=O)C2)cc1 (stereo not given),inactive
6,CCN(CC(=O)Nc1ccc(NC(C)=O)cc1)C(=O)CSC(=S)N1CCCC1,inactive
7,Cn1c(=O)c2c(-c3ccccc3Br)n(Cc3ccccc3)cc2n(C)c1=O,inactive
8,CC1(c2nnc(Cc3ccccc3)o2)CC(c2ccccc2F)=NO1 (stereo not given),inactive
9,Cc1ccc(NC(=O)c2oc3ccccc3c2NC(=O)Cc2cccs2)cc1,inactive
10,c1csc(-c2cn3c(n2)SCC3)c1,inactive
11,Cc1cc(C)c(/C=C/c2onc(C)c2S(=O)(=O)N2CCC(C(=O)Nc3ccc(Cl)cc3C)CC2)c(C)c1,inactive
12,C1=C(CCNc2ncnc3c2cnn3-c2ccccc2)CCCC1,3.38 µM (active)
13,Cc1cc(C)cc(NS(=O)(=O)c2ccc(-c3cc(C)no3)s2)c1,inactive
14,COc1ccc2c(c1)C=C(C(=O)NCc1cc(Br)ccc1OC)CO2,inactive
15,COc1cc(OC)c(NC(=O)N2CC3CCCN3c3ccccc32)cc1Cl (stereo not given),inactive
16,O=C(NNS(=O)(=O)c1ccc([N+](=O)[O-])cc1)C1CCCCC1,inactive
17,COc1ccc(NC(=O)N2CCCn3nc(C)cc32)cc1OC,inactive
18,Cc1nc2sccn2c(=O)c1S(=O)(=O)NCCc1ccccc1,inactive
19,N#Cc1cccc(OC(=O)c2ccc3c(=O)n4c(nc3c2)CCC4)c1,inactive
20,Nc1nc(SCCOc2ccccc2)n[nH]1,inactive
21,O=C(NCCS(=O)(=O)N1CCN(c2ccc(F)cc2)CC1)c1ccccc1Br,inactive
22,COc1ccc(C(=O)COC(=O)COc2ccc(C)c(C)c2)cc1,inactive
23,CCCCCCCCCCCCCCCC(=O)OC/C=C(C)/C=C/C=C(C)/C=C/C1=C(C)CCCC1(C)C,inactive
24,COc1c(C=O)c(CCN(C)C(=O)c2ccc(F)cc2)cc2c1OCO2,inactive
25,CCOc1ccc(C(=O)c2cn(Cc3ccccc3OC)c3ccc(F)cc3c2=O)cc1,inactive
